test system: XIP peptide (Xip251-270) binding; test: XIP fragment 251-270 binding compounds – biochemical, small-molecule microarray, fluorescence 635/667 nm, 0.1 µg/mL protein, primary screen (AID 1182); settings: fluorescent protein binding, 635 nm, higher = more signal, called active from +8 up or from −8 down

Composite z-score, inactive:
O=C1OCCC/C=C\[C@H]2OC34C=CCN(Cc5ccccc5)C(=O)[C@H]3N(CCCCCO)C(=O)[C@@H]4C12 (stereo not given in full) 0.105, CO[C@H]1O[C@H](CO)[C@@H](OC(=O)Nc2ccc(C(F)(F)F)cc2)[C@H](OC(=O)Nc2ccccc2-c2ccccc2)[C@H]1OC(=O)Nc1ccccc1-c1ccccc1 0.844, COCCOC(=O)N1C(=O)[C@@]2(c3cc(C#CCCO)ccc31)[C@H](C(=O)N1CCN(c3ncccn3)CC1)[C@H]1C(=O)O[C@H](c3ccccc3)[C@H](c3ccccc3)N1[C@@H]2c1ccc(O)cc1 1.43, [N-]=[N+]=NCc1ccccc1[C@H]1OC(c2ccc(OCCCO)cc2)=N[C@@]1(Cc1ccccc1)C(=O)N1CCOCC1 0.0472, C=CCC(OC(C)=O)[C@@H]1[C@@H](N(Cc2ccc(-c3ccccc3)cc2)C(=O)c2ccc(C)cc2)c2cc(OCCCO)ccc2N1C(=O)c1ccc2ccccc2c1 (stereo not given in full) -0.654, CCCCC(O)C1C=CC2C(=O)N(C)C(=O)C2N1Nc1ccccc1 (stereo not given) -0.141, COCCOC(=O)N1C(=O)[C@@]2(c3cc(C#CCC(C(=O)OC)C(=O)OC)ccc31)[C@H](C(=O)N1CCCCCCC1)[C@H]1C(=O)O[C@H](c3ccccc3)[C@H](c3ccccc3)N1[C@@H]2c1ccccc1OCCO 2.48, COC(=O)[C@@]1(Cc2ccccc2)[C@H]2c3cc(C(=O)N4CCCC4)n(Cc4ccc(C(F)(F)F)nc4)c3C[C@H]2CN1C(=O)c1ccccc1 -0.0699, CN1C(=O)[C@]2(CCS(=O)(=O)c3ccccc3)N=C(c3ccc(OCCCO)cc3)O[C@@H]2c2ccccc21 2.2, C=CCC(OC(C)=O)[C@@H]1[C@@H](N(Cc2cccc3ccccc23)C(=O)c2cccc3ccccc23)c2cc(OCCCO)ccc2N1C(=O)Cc1ccc2ccccc2c1 (stereo not given in full) 0.457, CCCCNC(=O)c1ccc(C#C[Si](C)(C)C)c(OC(C)=O)c1 -0.0158, CCOC(=O)C1=CC[C@@H](c2ccccc2Cl)N(S(=O)(=O)c2ccc(C)cc2)[C@H]1c1cccc(OC)c1 0.211, Cc1ccc(F)cc1S(=O)(=O)N[C@@H]1CCN(Cc2ccc3c(c2)OCO3)C1 0.92, C#CCN(C/C=C/c1ccccc1)[C@H](CO[Si](C)(C)C(C)(C)C)c1ccccc1 0.141, N[C@@H](Cc1ccccc1)Cn1cc(C2(O)CCCCC2)nn1 -0.0563, COCCOC(=O)N1C(=O)[C@@]2(c3cc(C#CCC(C(=O)OC)C(=O)OC)ccc31)[C@H](c1ccc(OCCO)cc1)N1[C@H](c3ccccc3)[C@H](c3ccccc3)OC(=O)[C@H]1[C@@H]2C(=O)N1CCCCCCC1 0.836, COc1ccc(NC(=O)O[C@H]2[C@H](OC(=O)Nc3ccc4c(c3)OCO4)[C@H](OC(=O)Nc3ccc4c(c3)OCO4)[C@@H](OC)O[C@@H]2CO)cc1 1.04, COc1ccc(NN2C(C(O)c3cc(C(F)(F)F)cc(C(F)(F)F)c3)C=CC3C(=O)N(C4CCCCC4)C(=O)C32)cc1 (stereo not given) 0.0376, COCCOC(=O)N1C(=O)[C@@]2(c3cc(C#Cc4ccc(OC)cc4)ccc31)[C@H](C(=O)Nc1nc3ccccc3s1)[C@H]1C(=O)O[C@H](c3ccccc3)[C@H](c3ccccc3)N1[C@@H]2c1ccccc1OCCO 0.71, C=C(COC)/C(=C/C[C@H](OC(=O)c1ccncc1)c1ccc(OCCO)cc1)c1cc(C(=O)OC)ccc1OC -0.202, COc1ccc([Si](C)(C)[C@H]2[C@H](CCO)O[C@@]3(C(=O)N(Cc4ccccc4)c4ccc(N(C=O)c5ccccc5)cc43)[C@@H]2C)cc1 0.572, C=CC[C@]1(C(=O)OC)N=C(c2ccc(OCCCO)cc2)O[C@H]1c1ccccc1N=[N+]=[N-] 1.61, COc1ccccc1CN1C(=O)c2ccccc2[C@](Cc2ccccc2I)(C(=O)NCCCN(C)C)[C@@H]1c1ccc(CO)cc1 0.287, CC1CC/C=C\[C@H]2OC34C=CCN(c5ccc(Cl)cc5)C(=O)[C@H]3N(CCCO)C(=O)[C@]4(C)C2C(=O)O1 (stereo not given in full) 0.412, CC[C@H](C)C(=O)O[C@H]1CC[C@]2(C)C3=C(CCC2C1(C)C)[C@]1(C)CC[C@H]([C@H](C)CCCC(C)C)[C@@]1(C)CC3 (stereo not given in full) 0.146, CCOC(=O)C[C@H]1[C@H](OC(=O)c2cc3ccccc3oc2=O)[C@@H](NC(=O)C2CCCCC2)c2cc(OCCCO)ccc2N1C(=O)Cc1ccc(OC)cc1 0.0512, CC(C)C(=C=CC[C@@H](O)c1cccc(OCCO)c1)CCO 0.202, C=C(COC)/C(=C/C[C@H](OC(=O)c1ccncc1)c1cccc(OCCO)c1)c1cnc2ccccc2c1 4.42, CC(C)CNC(=O)[C@@H]1c2ccccc2C(=O)N(Cc2ccccc2)[C@H]1c1ccc(CO)cc1 0.906, C=C(COC)C(=O)CC[C@@H](OC(C)=O)c1ccc(OCCO)cc1 1.61, CCCCC(=C=CC[C@H](O)c1ccc(OCCO)cc1)C[C@H](O)c1ccccn1 0.575, CC(C)c1ccc(NN2C(C(O)C(C)C)C=CC3C(=O)N(c4ccccc4)C(=O)C32)cc1 (stereo not given) 1.49, COCCOC(=O)N1C(=O)[C@@]2(c3cc(C#CC4=CCCCC4)ccc31)[C@H](C(=O)N1CCN(c3ncccn3)CC1)[C@H]1C(=O)O[C@H](c3ccccc3)[C@H](c3ccccc3)N1[C@@H]2c1ccccc1OCCO 0.506, CC(C)C(=C=CC[C@@H](O)c1ccccc1OCCO)C[C@@H](O)c1cc(Cl)cc(Cl)c1O 1.25, COc1ccc(C(O)C2C=CC3C(=O)N(C)C(=O)C3N2Nc2ccc([N+](=O)[O-])cc2[N+](=O)[O-])cc1OCc1ccccc1 (stereo not given) -0.237
